{"source": "the supplement of paper PMC8728848", "binders": {"B1": {"name": "ArathEULS3 TAP (Arabidopsis thaliana) (protein)", "chain": "IDENLYFQGGSMDEKTTGWRGGHVVEGLAGELEQLRARLEHHPQGQREPGGGGSLEITSLYKKAGFMEHHHQHHRHHQRDDGEDDRQSFGVPPPHVDAPPQPHGLYQSQPHFDPYAPTPQAPAPYRSETQFEPHAPPPYRSEPYFETPAPPPSFGHVSHVGHQSPNESYPPEHHRYGGYQQPSNSLLESHGDHSGVTHVAHHSSNQPQSSSGVYHKPDENRLPDNLAGLAGRATVKVYSKAEPNYNLTIRDGKVILAPADPSDEAQHWYKDEKYSTKVKDADGHPCFALVNKATGEAMKHSVGATHPVHLIRYVPDKLDESVLWTESKDFGDGYRTIRMVNNTRLNVDAYHGDSKSGGVRDGTTIVLWDWNKGDNQLWKIFPF"}}, "assay_in_all_cases": "glycan array binding signal (z-score within array); higher = stronger binding", "details_in_all_cases": "glycan notation: IUPAC condensed, linker removed", "key": {"Fuc(a1-2)Gal(b1-3)GlcNAc": {"molecular_target": "Fuc(a1-2)Gal(b1-3)GlcNAc", "procedure,_shortened": "(§1)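 The binding signal is a Z-score computed within each array. Data were drawn from 3228 arrays in the Consortium for Functional Glycomics database, restricted to those with a known protein sequence. Scores were averaged over arrays of the same protein sequence at different concentrations or buffers, and over linkers, and negative values can be taken as non-binding.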"}, "[1]": {"molecular_target": "Fuc(a1-2)Gal(b1-3)GlcNAc(b1-3)Gal(b1-4)Glc", "procedure,_shortened": "as §1"}, "[2]": {"molecular_target": "Fuc(a1-2)Gal(b1-4)GlcNAc(b1-3)Gal(b1-4)GlcNAc(b1-2)Man(a1-3)[Fuc(a1-2)Gal(b1-4)GlcNAc(b1-3)Gal(b1-4)GlcNAc(b1-2)Man(a1-6)]Man(b1-4)GlcNAc(b1-4)GlcNAc", "procedure,_shortened": "as §1"}, "[3]": {"molecular_target": "Fuc(a1-2)Gal(b1-4)[Fuc(a1-3)]GlcNAc(b1-2)Man(a1-3)[Fuc(a1-2)Gal(b1-4)[Fuc(a1-3)]GlcNAc(b1-2)Man(a1-6)]Man(b1-4)GlcNAc(b1-4)[Fuc(a1-6)]GlcNAc", "procedure,_shortened": "as §1"}, "[4]": {"molecular_target": "Fuc(a1-2)Gal(b1-4)[Fuc(a1-3)]GlcNAc(b1-3)Gal(b1-4)[Fuc(a1-3)]GlcNAc", "procedure,_shortened": "as §1"}, "[5]": {"molecular_target": "Fuc(a1-2)Gal(b1-4)[Fuc(a1-3)]GlcNAc(b1-3)GalNAc", "procedure,_shortened": "as §1"}, "[6]": {"molecular_target": "Fuc(a1-2)Gal6S(b1-3)GlcNAc6S", "procedure,_shortened": "as §1"}, "Fuc(a1-2)Gal6S(b1-4)Glc": {"molecular_target": "Fuc(a1-2)Gal6S(b1-4)Glc", "procedure,_shortened": "as §1"}, "[7]": {"molecular_target": "Fuc(a1-2)[Gal(a1-3)]Gal(b1-4)GlcNAc(b1-2)Man(a1-3)[Fuc(a1-2)[Gal(a1-3)]Gal(b1-4)GlcNAc(b1-2)Man(a1-6)]Man(b1-4)GlcNAc(b1-4)GlcNAc", "procedure,_shortened": "as §1"}, "[8]": {"molecular_target": "Fuc(a1-2)[GalNAc(a1-3)]Gal(b1-4)GlcNAc(b1-2)Man", "procedure,_shortened": "as §1"}, "[9]": {"molecular_target": "Fuc(a1-3)[Gal(b1-4)]GlcNAc(b1-2)Man(a1-3)[Fuc(a1-3)[Gal(b1-4)]GlcNAc(b1-2)Man(a1-6)]Man(b1-4)GlcNAc(b1-4)GlcNAc", "procedure,_shortened": "as §1"}, "[10]": {"molecular_target": "Fuc(a1-3)[Gal(b1-4)]GlcNAc6S", "procedure,_shortened": "as §1"}, "[11]": {"molecular_target": "Fuc(a1-3)[Gal3S(b1-4)]GlcNAc6S", "procedure,_shortened": "as §1"}, "Gal(a1-3)Gal": {"molecular_target": "Gal(a1-3)Gal", "procedure,_shortened": "as §1"}, "[12]": {"molecular_target": "Gal(a1-3)Gal(b1-3)GlcNAc(b1-3)GalNAc", "procedure,_shortened": "as §1"}, "Gal(a1-3)GalNAc": {"molecular_target": "Gal(a1-3)GalNAc", "procedure,_shortened": "as §1"}, "[13]": {"molecular_target": "Gal(a1-3)[Gal(a1-4)]Gal(b1-4)GlcNAc", "procedure,_shortened": "as §1"}, "[14]": {"molecular_target": "Gal(b1-3)GalNAc(b1-3)Gal(a1-4)Gal(b1-4)Glc", "procedure,_shortened": "as §1"}, "[15]": {"molecular_target": "Gal(b1-3)GlcNAc(a1-6)Gal(b1-4)GlcNAc", "procedure,_shortened": "as §1"}, "[16]": {"molecular_target": "Gal(b1-3)[Fuc(a1-4)]GlcNAc(b1-3)Gal(b1-3)[Fuc(a1-4)]GlcNAc", "procedure,_shortened": "as §1"}, "[17]": {"molecular_target": "Gal(b1-4)GlcNAc(b1-2)[Gal(b1-4)GlcNAc(b1-6)]Man(a1-6)[Gal(b1-4)GlcNAc(b1-2)Man(a1-3)]Man(b1-4)GlcNAc(b1-4)[Fuc(a1-6)]GlcNAc", "procedure,_shortened": "as §1"}, "[18]": {"molecular_target": "Gal(b1-4)GlcNAc(b1-3)Gal(b1-3)GlcNAc", "procedure,_shortened": "as §1"}, "[19]": {"molecular_target": "Gal(b1-4)GlcNAc(b1-3)Gal(b1-4)Glc", "procedure,_shortened": "as §1"}, "[20]": {"molecular_target": "Gal(b1-4)GlcNAc(b1-3)Gal(b1-4)GlcNAc(b1-3)Gal(b1-4)GlcNAc", "procedure,_shortened": "as §1"}, "[21]": {"molecular_target": "Gal(b1-4)GlcNAc(b1-6)Gal(b1-4)GlcNAc", "procedure,_shortened": "as §1"}, "[22]": {"molecular_target": "Gal(b1-4)GlcNAc(b1-6)GalNAc", "procedure,_shortened": "as §1"}, "Gal3S(b1-3)GlcNAc": {"molecular_target": "Gal3S(b1-3)GlcNAc", "procedure,_shortened": "as §1"}, "Gal3S(b1-4)Glc": {"molecular_target": "Gal3S(b1-4)Glc", "procedure,_shortened": "as §1"}, "Gal3S4S(b1-4)GlcNAc": {"molecular_target": "Gal3S4S(b1-4)GlcNAc", "procedure,_shortened": "as §1"}, "Gal4S(b1-4)GlcNAc": {"molecular_target": "Gal4S(b1-4)GlcNAc", "procedure,_shortened": "as §1"}}, "note": "Only a selection was taken, and the strongest signals are over-represented in it overall."}
{"binder": "B1", "values": [{"measurement": "glycan array binding signal (z-score)", "setting": "Fuc(a1-2)Gal(b1-3)GlcNAc", "value": 0.613}, {"measurement": "glycan array binding signal (z-score)", "setting": "[1]", "value": -0.174}, {"measurement": "glycan array binding signal (z-score)", "setting": "[2]", "value": 2.35}, {"measurement": "glycan array binding signal (z-score)", "setting": "[3]", "value": 1.46}, {"measurement": "glycan array binding signal (z-score)", "setting": "[4]", "value": 0.109}, {"measurement": "glycan array binding signal (z-score)", "setting": "[5]", "value": -0.688}, {"measurement": "glycan array binding signal (z-score)", "setting": "[6]", "value": -0.204}, {"measurement": "glycan array binding signal (z-score)", "setting": "Fuc(a1-2)Gal6S(b1-4)Glc", "value": 1.85}, {"measurement": "glycan array binding signal (z-score)", "setting": "[7]", "value": -0.837}, {"measurement": "glycan array binding signal (z-score)", "setting": "[8]", "value": 0.256}, {"measurement": "glycan array binding signal (z-score)", "setting": "[9]", "value": -0.853}, {"measurement": "glycan array binding signal (z-score)", "setting": "[10]", "value": 2.6}, {"measurement": "glycan array binding signal (z-score)", "setting": "[11]", "value": 0.828}, {"measurement": "glycan array binding signal (z-score)", "setting": "Gal(a1-3)Gal", "value": 3.3}, {"measurement": "glycan array binding signal (z-score)", "setting": "[12]", "value": 0.549}, {"measurement": "glycan array binding signal (z-score)", "setting": "Gal(a1-3)GalNAc", "value": -0.474}, {"measurement": "glycan array binding signal (z-score)", "setting": "[13]", "value": 2.15}, {"measurement": "glycan array binding signal (z-score)", "setting": "[14]", "value": 0.136}, {"measurement": "glycan array binding signal (z-score)", "setting": "[15]", "value": -0.499}, {"measurement": "glycan array binding signal (z-score)", "setting": "[16]", "value": -0.335}, {"measurement": "glycan array binding signal (z-score)", "setting": "[17]", "value": 0.941}, {"measurement": "glycan array binding signal (z-score)", "setting": "[18]", "value": -0.688}, {"measurement": "glycan array binding signal (z-score)", "setting": "[19]", "value": -0.967}, {"measurement": "glycan array binding signal (z-score)", "setting": "[20]", "value": 0.391}, {"measurement": "glycan array binding signal (z-score)", "setting": "[21]", "value": 1.18}, {"measurement": "glycan array binding signal (z-score)", "setting": "[22]", "value": 1.1}, {"measurement": "glycan array binding signal (z-score)", "setting": "Gal3S(b1-3)GlcNAc", "value": -0.162}, {"measurement": "glycan array binding signal (z-score)", "setting": "Gal3S(b1-4)Glc", "value": 0.159}, {"measurement": "glycan array binding signal (z-score)", "setting": "Gal3S4S(b1-4)GlcNAc", "value": 4.33}, {"measurement": "glycan array binding signal (z-score)", "setting": "Gal4S(b1-4)GlcNAc", "value": 0.737}]}
